{
  "source": "PubChem BioAssay AID2314",
  "about": "(National Center for Advancing Translational Sciences (NCATS), 2010)",
  "note": "Out of some 300,000 compounds screened, about 37,000 (12%) were called active. The sample holds actives, similar compounds and a random draw of the others, so the mix is not that of the screen. A number with no mark means an inactive call. Cut-off read from the data, not from the text of the source: active = max response mostly above about 13% (no sharp cut-off); inactive = mostly below about 14%.",
  "data": [
    {"test": "Cycloheximide Counterscreen for Small Molecule Inhibitors of Shiga Toxin; note: read at 38.3 µM for the half of the compounds with a filed dose; 0% is about no effect", "conditions": "cell reporter, cycloheximide protein synthesis inhibition counterscreen; hits give high values", "values": [
      {"smiles": "CC(=O)Nc1cccc(-c2cnc3ccccc3n2)c1", "max response": "34.8% (active)"},
      {"smiles": "Cc1ccc(-c2noc(CSc3nnc(-c4cccs4)n3C)n2)cc1", "max response": "5.33%"},
      {"smiles": "Cc1ccc(CC2(O)CCN(CCOc3ccc(O)cc3)CC2)cc1", "max response": "4.37%"},
      {"smiles": "COc1ccccc1C(=O)N1CCN=C1SCc1cccnc1", "max response": "0.58%"},
      {"smiles": "O=C1CC(C(F)(F)C(F)(F)C(F)(F)C(F)(F)F)=Nc2ccccc2N1", "max response": "1.33%"},
      {"smiles": "CCC(=O)Nc1ccc(C(=O)Nc2cccc(OC)c2)cc1", "max response": "37.4% (active)"},
      {"smiles": "Cc1scc(C(=O)NNC(=S)NCc2ccccc2)c1C", "max response": "-0.644%"},
      {"smiles": "Cc1ccc2nc(-c3ccc(NC(=O)CN(C)S(=O)(=O)c4ccccc4)cc3)sc2c1", "max response": "41.9% (active)"},
      {"smiles": "CC(=O)c1ccc(OCCN2CCOCC2)cc1", "max response": "3.75%"},
      {"smiles": "Brc1ccc(-c2nnc(-c3ccccc3)o2)o1", "max response": "30.6% (active)"},
      {"smiles": "O=C(CNC(=O)c1ccc(Br)o1)Nc1ccccc1", "max response": "-2.14%"},
      {"smiles": "Cc1ccc(S(=O)(=O)N(C)c2nc3ccccc3n3c(C(C)C)nnc23)cc1", "max response": "1.55%"},
      {"smiles": "O=C(Cc1csc(Nc2nc(=S)[nH]c3ccccc23)n1)NCCCN1CCN(c2cccc(Cl)c2)CC1", "max response": "1.69%"},
      {"smiles": "CN(C)c1cccc(C(=O)N2CCC(n3nccc3NC(=O)C3CCOC3)CC2)c1", "note": "(stereo not given)", "max response": "5.41%"},
      {"smiles": "COC(=O)c1sc(NC(=O)c2csc3c2CCCC3)nc1C", "max response": "52.4% (active)"},
      {"smiles": "CCOC(=O)c1sc(C)c2c1NC(C)(c1cccc3ccccc13)NC2=O", "note": "(stereo not given)", "max response": "0.788%"},
      {"smiles": "N/C(=N\\OC(=O)CC1CCCCC1)c1ccccc1", "max response": "40.4% (active)"},
      {"smiles": "Cc1cc(=O)cc(C)n1-c1ccc(Cl)c(Cl)c1", "max response": "-2.09%"},
      {"smiles": "NS(=O)(=O)c1ccc(CCNC(=O)c2nc(CS(=O)(=O)c3ccc(Cl)cc3)no2)cc1", "max response": "-2.33%"},
      {"smiles": "CCOC(=O)N1CCN(C(=O)c2ccc3c(c2)N(Cc2ccc(C)cc2)CCS3)CC1", "max response": "-0.464%"},
      {"smiles": "Cc1cc(C)cc(N(CC(=O)NC2CCCC2)C(=O)CCC(=O)Nc2cc(C)on2)c1", "max response": "-3.66%"},
      {"smiles": "CC(NC(=O)c1cc2cc(Cl)ccc2oc1=N)c1ccccc1", "note": "(stereo not given)", "max response": "-1.94%"},
      {"smiles": "Cc1cccc(C)c1NC(=O)C1(C)c2cccc[n+]2CC(=O)N1Cc1cccs1", "note": "(stereo not given)", "max response": "-1.89%"},
      {"smiles": "Cc1ccccc1NCC(=O)N/N=C\\c1ccc([N+](=O)[O-])s1", "max response": "25.2%"},
      {"smiles": "Cc1ccc(-c2ccc(=O)n(Cc3ccc(F)cc3Cl)n2)cc1", "max response": "7.94%"},
      {"smiles": "COc1ccc(Cc2nnc(SC)[nH]c2=O)cc1", "max response": "4.91%"},
      {"smiles": "Fc1ccccc1/C=C1\\CCCC2=C1Nc1ncnn1C2c1ccccc1F", "note": "(stereo not given)", "max response": "-5.33%"},
      {"smiles": "CCOc1ccc(NC(=O)C/C(C)=N/NC(=O)Cc2cccs2)cc1", "max response": "11.9%"},
      {"smiles": "CCC(=O)N1c2ccccc2NC2=C(C(=O)CCC2)C1c1ccco1", "note": "(stereo not given)", "max response": "-5.4%"},
      {"smiles": "CN(C)S(=O)(=O)c1ccc(C(=O)NCCN=C2NS(=O)(=O)c3ccccc32)cc1", "max response": "-3.08%"},
      {"smiles": "CCOC(=O)C1(CCOc2ccccc2)CCN(C(=O)c2cncs2)CC1", "max response": "1.41%"},
      {"smiles": "O=C(NCc1cccc(C(F)(F)F)c1)c1cccc(S(=O)(=O)N2CCN(Cc3ccccc3)CC2)c1", "max response": "-5.35%"},
      {"smiles": "CCNC(=O)CCc1nc(-c2ccc(C(C)(C)C)cc2)no1", "max response": "34.3% (active)"},
      {"smiles": "CCOCc1nnc(NC(=O)CSc2ccc(C)cc2)s1", "max response": "-1.61%"},
      {"smiles": "CCOc1ccccc1N1C(=O)CC(Sc2nccc(C)n2)C1=O", "note": "(stereo not given)", "max response": "0.743%"},
      {"smiles": "CCOC(=O)[C@@H]1[C@H]2COc3ccc(Br)cc3[C@H]2N2C(=O)N(c3ccc(Cl)cc3)C(=O)[C@@]12C", "max response": "-3.81%"},
      {"smiles": "CC(=O)OCCN(CCCn1c(-c2ccncc2)nc2ccccc21)c1nc(-c2ccc(C)cc2)cs1", "max response": "-0.764%"},
      {"smiles": "Oc1oc(-c2ccccc2Br)nc1/C=N/c1ccccn1", "max response": "34.5% (active)"},
      {"smiles": "CC1CCC(NC(=O)CN(C)S(=O)(=O)c2ccc3c(c2)c(=O)n(C)c(=O)n3C)CC1", "note": "(stereo not given)", "max response": "-2.52%"},
      {"smiles": "COc1ccc(C(CCN(Cc2ccc(OC)c(OC)c2)C(=O)CCl)c2ccccc2)cc1", "note": "(stereo not given)", "max response": "-1.89%"},
      {"smiles": "Cc1cc(-c2csc(N)n2)c(C)n1-c1ccccc1", "max response": "28.2%"},
      {"smiles": "Cc1ccc(-c2nc(C)sc2CC(=O)OCC(=O)Nc2c(F)cccc2F)cc1", "max response": "1.62%"},
      {"smiles": "Cc1nc2ccccc2cc1C(=O)N/N=C/c1ccc([N+](=O)[O-])cc1", "max response": "-1.28%"},
      {"smiles": "O=C(NNC(=S)Nc1ccc(Br)cc1Cl)c1ccco1", "max response": "43.8% (active)"},
      {"smiles": "COCCNC(=O)CCCN1C(=O)c2ccccc2Sc2ncccc21", "max response": "5.87%"},
      {"smiles": "CCc1cccc(C)c1N1C(=O)CN(Cc2ccccc2)C1=S", "max response": "-2.45%"},
      {"smiles": "CC(=O)N1CCCc2cc(S(=O)(=O)N3CCCC(C(=O)N4CCN(c5cccc(Cl)c5)CC4)C3)ccc21", "note": "(stereo not given)", "max response": "8.4%"},
      {"smiles": "C=CCNc1nc(N)c(C(=C(C#N)C#N)c2ccccc2)s1", "max response": "1.38%"},
      {"smiles": "Cc1ccc(-c2nc3ccccc3[nH]c2=O)cc1", "max response": "24.9% (active)"},
      {"smiles": "CCc1cccc(C)c1NS(=O)(=O)c1cc(Br)cnc1N", "max response": "-7.68%"},
      {"smiles": "Cc1ccccc1-c1nc(CS(=O)(=O)CC(=O)NC(C)c2ccccc2)c(C)o1", "note": "(stereo not given)", "max response": "1.09%"},
      {"smiles": "CC(C)CC(=O)NC(=S)NNC(=O)c1cccc([N+](=O)[O-])c1", "max response": "4.5%"},
      {"smiles": "O=C(CCc1nnc2ccc(NCCCN3CCCC3=O)nn12)NCc1ccccc1Cl", "max response": "-2.54%"},
      {"smiles": "COc1ccc(CCNC(=O)CCC(=O)NC2CCCCC2)cc1OC", "max response": "-1.91%"},
      {"smiles": "COc1cc(-c2cc(C(=O)OCC(=O)Nc3ccc4c(c3)OCO4)c3ccccc3n2)cc(OC)c1OC", "max response": "4.65%"},
      {"smiles": "Clc1ccc(-c2ncc3ccccn23)c(Cl)c1", "max response": "-0.544%"},
      {"smiles": "Cn1c(=NC(=O)c2cnccn2)sc2ccccc21", "max response": "26% (active)"},
      {"smiles": "O=S(=O)(c1cnccc1N1CCN(/N=C/c2ccc(Br)cc2)CC1)N1CCCCC1", "max response": "-0.626%"},
      {"smiles": "COc1ccc(S(=O)(=O)NNC(=O)Nc2ccc(C)cc2)c(OC)c1", "max response": "0.87%"},
      {"smiles": "O=C(Nc1ccccc1)O/N=C1\\CCCCC1c1ccc([N+](=O)[O-])cc1[N+](=O)[O-]", "note": "(stereo not given)", "max response": "-0.778%"}
    ]}
  ]
}
